Molecular target: PEG-3 (UniProt Q6IN02)
Assay: GAPDH versus PEG-3 reporter suppression – cell-based, luminescence, counter-screen for PEG-3 promoter inhibitor project, SAR follow-up (AID 651551)
Conditions: HeLa PEG-Prom / GAPDH luciferase reporter, 6 or 24 h, run 1, 6 h; at 99 µM (top of the series)

| SMILES | inhibition % (higher = more inhibition) |
| --- | --- |
| Cc1cc(NC(=O)c2ccccc2C)n(-c2nc3ccccc3[nH]2)n1 | 32.8% |
| O=C(Nc1nc(-c2ccccc2)cs1)c1nn(-c2ccccc2)c(=O)c2ccccc12 | -1.45% |
| COc1ccc(-n2nc(C(=O)NCC(=O)Nc3cc(OC)c(OC)c(OC)c3)c3ccccc3c2=O)cc1OC | 6.02% |
| CCCn1nc(C(=O)Nc2nc(-c3ccncc3)cs2)c2ccccc2c1=O | 19.5% |
| Cc1ccc(Cl)cc1Nc1nc(-c2sc(NC(=O)c3ccco3)nc2C)cs1 | 57.5% |
| COc1ccccc1Nc1nc(-c2sc(NC(=O)c3ccco3)nc2C)cs1 | 12% |

Reference: PubChem BioAssay AID651551 (Sanford-Burnham Center for Chemical Genomics, 2012)
